Data reported in PubChem BioAssay.
Where “and” joins values, the source holds several entries; their conditions need not be identical. Equal values may be shown once. A number with no mark means an inactive call.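 How the source made its calls, unless noted: active means GFP signal above the screen-wide mean plus 3 SD, that is over about 124.5% of the solvent control; inconclusive means no reading because the compound's own fluorescence disturbed strain identification; inactive means the rest.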 Inconclusive results are not listed.

How the values were obtained:
[1] = yeast AGP1-GFP level changes, GLN3 branch – cell-based, multiplex flow cytometry, S. cerevisiae, primary screen (AID 1887); details: 3 h, at 10 µM, hits give high values;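 further: AGP1-GFP fusion strain of S. cerevisiae within a five-strain barcoded multiplex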
[2] = biological target: Beta-2 adrenergic receptor (Homo sapiens) (UniProt P07550); assay: agonist-induced loss of surface beta2AR – cell-based, FAP fluorogen, flow cytometry, validation set, pilot screen (AID 504459;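 active means percent response above 42, roughly 3 SD of non-fluorescent test compounds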;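 further: agonist-driven loss of surface beta2AR via internalization measured by FAP dye flow cytometry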); details: Am2.2-beta2AR cells, at 10 µM, hits give high values
Beta-2 adrenergic receptor (Homo sapiens), sequence (P07550 whole entry, looked up): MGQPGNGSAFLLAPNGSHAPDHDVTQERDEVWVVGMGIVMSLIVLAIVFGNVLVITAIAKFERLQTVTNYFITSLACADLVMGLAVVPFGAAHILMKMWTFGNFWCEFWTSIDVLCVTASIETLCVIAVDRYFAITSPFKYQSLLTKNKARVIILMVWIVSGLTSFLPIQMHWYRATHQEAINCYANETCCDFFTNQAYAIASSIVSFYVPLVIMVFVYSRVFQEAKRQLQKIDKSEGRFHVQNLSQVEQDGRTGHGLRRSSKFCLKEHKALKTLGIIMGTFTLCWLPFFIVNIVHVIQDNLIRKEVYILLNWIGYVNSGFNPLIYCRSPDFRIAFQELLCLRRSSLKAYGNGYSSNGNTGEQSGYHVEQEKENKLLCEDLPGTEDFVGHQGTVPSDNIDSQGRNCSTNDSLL

Row | Structure (SMILES) | GFP response, % of DMSO [1] | response [2]
1 | C[C@@H]1O[C@@H](O[C@H]2C[C@@H](O)[C@]3(CO)[C@H]4[C@H](O)C[C@]5(C)[C@@H](C6=CC(=O)OC6)CC[C@]5(O)[C@@H]4CC[C@]3(O)C2)[C@H](O)[C@H](O)[C@H]1O | 116% | -22.9%
2 | C[C@H]1CCC/C=C/C2C[C@H](O)CC2[C@H](O)/C=C/C(=O)O1 (some centres undefined) | 102% | 28.3%
3 | O=C(CCCN1CCC2(CC1)C(=O)NCN2c1ccccc1)c1ccc(F)cc1 | 113% | -35.8%
4 | CC(Cc1ccccc1)NCC(=O)Nc1cc(N(C)C)nc2ccccc12 (centres undefined) | 103% | 
5 | COc1ccc(Cc2nccc3cc(OC)c(OC)cc23)cc1OC | 99.5% | 20.1%
6 | C[N+]1(C)[C@@H]2CC(OC(=O)[C@H](CO)c3ccccc3)C[C@H]1[C@@H]1O[C@@H]12 (some centres undefined) | 99.6% and 104% | 4.9% and -6.87%
7 | O=c1[nH]c2ccccc2n1CCCN1CCC(n2c(=O)[nH]c3cc(Cl)ccc32)CC1 | 101% | 2.71%
8 | O=C1CC[C@@]2(O)[C@H]3Cc4ccc(O)c5c4[C@@]2(CCN3CC2CC2)[C@H]1O5 | 96.1% | -8.64%
9 | CN[C@H]1C[C@H]2O[C@@](C)([C@H]1OC)n1c3ccccc3c3c4c(c5c6ccccc6n2c5c31)C(=O)NC4 | 90.8% | 12%
10 | Cc1cccc(C)c1NC1=NCCCS1 | 91.8% | 
11 | C[N+]1(C)CCN(c2ccccc2)CC1 | 96.6% | 
12 | CC[C@@H](CO)NC(=O)[C@@H]1C=C2c3cccc4c3c(cn4C)C[C@H]2N(C)C1 | 94.5% | 
13 | Cc1cc(Cl)ccc1OCC(=O)O | 103% | 
14 | COc1ccc(C(=O)N2CCCC2=O)cc1 | 117% | -0.27%
15 | c1ccc(Cn2ccnc2)cc1 | 98.2% | 
16 | CCN(CC)C(=O)N[C@H]1C[C@@H]2c3cccc4[nH]cc(c34)C[C@H]2N(C)C1 | 98.6% | -25%
17 | CC(C)(C)NCC(O)c1cc(Cl)c(N)c(Cl)c1 (centres undefined) | 91.4% | 
18 | [N-]=[N+]=NC1C[C@H](n2ccc(=O)[nH]c2=O)O[C@@H]1CO (some centres undefined) | 104% | 

Row | Structure (SMILES) | GFP response, % of DMSO [1] | response [2]
19 | Cc1ccc(/C=C2/C(=O)NC(=O)N(C)C2=O)cc1 | 93.6% | 
20 | S=C1NCCN1 | 99.6% | 
21 | Cc1ccc2c(c1)C1CN(C)CCC1N2C(=O)Nc1cccc(Cl)c1 (centres undefined) | 102% | 
22 | COc1ccc2c(c1)CC1(CN2C)C(=O)NC(=O)N(CCc2ccccc2)C1=O (centres undefined) | 97.8% | -3.63%
23 | NCCc1c[nH]c2ccc(F)cc12 | 100% | 1.11%
24 | CN1C(=O)CN=C(c2ccc(Cl)cc2)c2cc(Cl)ccc21 | 92.2% | -17.9%
25 | CCNC(=S)N(C)CCc1cc2c(c(OC)c1C=C1C(=O)N(C)C(=O)N(C)C1=O)OCO2 | 96.1% | 
26 | COc1ccc(OC)c(C(O)C(C)N)c1 (centres undefined) | 98.3% | -5.54%
27 | CN[C@H](C)[C@H](O)c1ccccc1 | 101% | -9.17%
28 | NCC1(c2ccc3c(c2)OCCO3)CCCC1 | 91.3% | 
29 | CC(C)[C@H]1C(=O)N2CCC[C@H]2[C@]2(O)O[C@](NC(=O)[C@@H]3C=C4c5cccc6[nH]cc(c56)C[C@H]4N(C)C3)(C(C)C)C(=O)N12 | 118% | -24.6%
30 | COC1=CC(=O)OC(/C=C/c2ccccc2)C1 (centres undefined) | 103% | 
31 | CC(=O)c1ccc(-c2ccccc2)cc1 | 103% | 9.21%
32 | O=C(O)CCCc1ccc(N(CCCl)CCCl)cc1 | 97.6% | 
33 | CN(C)[C@@H]1C(=O)C(C(N)=O)=C(O)[C@@]2(O)C(=O)C3=C(O)c4c(O)cccc4[C@@](C)(O)[C@H]3[C@H](O)[C@@H]12 | 103% | 
34 | C[C@H]1CCC[C@H](O)CCCCCc2cc(O)cc(O)c2C(=O)O1 | 105% | 
35 | Cc1cc(Cl)ccc1OC(C)C(=O)O (centres undefined) | 87.3% | -8.83%
36 | CC(=O)[C@H]1CC[C@H]2[C@@H]3CC[C@H]4C[C@H](O)CC[C@]4(C)[C@H]3C(=O)C[C@]12C | 90.4% | 
